# “And” between values parts separate entries of the source, which are not always exact repeats. Identical values can stand only once. Hit rate of the full screen: of about 16,000 compounds, about 2,600 (16%) were called active. Another 20% or so got no clear call; they are omitted. Calls come from the whole dose curve; as a rule, active = well fitted curve in the direction sought with a large enough effect; inconclusive = small, poorly fitted or top-dose-only effect, or effect the other way; inactive = no such curve, though single readings can be large or run the other way. Only a sample is shown. Square brackets hold non-standard residues; d marks the D form. Peptide text beside a SMILES is read from it.
# Target: Cytochrome P450 2D6 (Homo sapiens) (UniProt P10635)
# Sequence (P10635 whole entry, looked up): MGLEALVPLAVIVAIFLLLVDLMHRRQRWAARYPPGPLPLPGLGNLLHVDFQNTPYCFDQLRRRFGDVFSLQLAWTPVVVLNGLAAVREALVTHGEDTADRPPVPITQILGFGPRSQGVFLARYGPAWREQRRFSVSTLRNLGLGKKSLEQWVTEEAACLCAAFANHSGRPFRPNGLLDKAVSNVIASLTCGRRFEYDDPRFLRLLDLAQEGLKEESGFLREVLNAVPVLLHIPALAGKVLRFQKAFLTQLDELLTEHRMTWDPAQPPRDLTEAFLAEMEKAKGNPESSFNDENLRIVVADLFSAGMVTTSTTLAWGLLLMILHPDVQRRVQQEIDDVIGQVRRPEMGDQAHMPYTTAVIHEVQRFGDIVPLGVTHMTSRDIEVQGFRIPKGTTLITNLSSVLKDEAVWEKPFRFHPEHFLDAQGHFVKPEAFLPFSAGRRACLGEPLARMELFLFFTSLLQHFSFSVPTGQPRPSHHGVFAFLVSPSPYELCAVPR
# Assay: Cytochrome panel assay with activity outcomes
# Conditions: recombinant CYP, pro-luciferin dealkylation, luminescence, p450-cyp2d6; series mostly up to 57.1 µM
# % is set by controls: 0 for no effect and ±100 for the full control effect.
Compound,AC50,"activity, negative = inhibition"
O=C(N/N=C/c1ccccn1)c1ccco1,inactive,
CCOC(=O)[C@@]12C[C@@H]1/C(=N/O)c1ccccc1O2,inactive,
COCCn1c(=O)c(-c2ccc(F)cc2)nc2cncnc21,inactive,
O=C(Nc1ccccc1)N[C@H]1C[C@H](C(=O)O)Nc2cc(Cl)cc(Cl)c21,12.6 µM (active),
COc1ccc(CNc2ccnc(-c3ccc4c(c3)OCO4)n2)c(OC)c1,10 µM (active),
Cc1ccc(C(=O)Nc2ccc(C(=O)/C=C/c3cccs3)cc2)cc1,inactive,
O=C(N/C(=C\c1cccs1)C(=O)N1CCCCCC1)c1ccccc1,inactive,
CC(=O)Nc1ccc(N2CCCCC2)cc1,inactive,
COc1ccc2c(c1)Cc1sc(NC(=O)c3ccco3)nc1-2,inactive,
O=C(Nc1cccn2ncnc12)c1ccc(Cl)cc1Cl,inactive,
CCN(CC)CCCN(Cc1cc2ccc(C)c(C)c2[nH]c1=O)C(=O)NC1CCCCC1,inactive,
Cn1c(N)c(N=Nc2ccc(S(N)(=O)=O)cc2)c(=O)n(C)c1=O,,5.11% [at 11.4 µM] (inactive)
COCCNc1nc(-c2ccccc2C(F)(F)F)nc2ccccc12,inactive,
COc1ccc(CNc2cc(-c3ccccc3CN(C)C)ncn2)c(OC)c1,12.6 µM (active),
O=C(CCC(=O)Nc1ccccc1)NNC(=O)c1cccs1,inactive,
COc1ccc2[nH]c(=O)c(NC(N)=S)nc2c1,inactive,
C=C(CC1([C@@H](NP(=O)(c2ccccc2)c2ccccc2)[C@H]2C[C@@H]2CCCC)CC1)c1ccccc1,inactive,
CS(=O)(=O)N1CCC2(CC1)CN(C(=O)Nc1ccccc1)C2,inactive,
CC1CCCN(CC(O)COCC2COc3ccccc3O2)C1 (stereo not drawn),2.51 µM (active),
COC(=O)/C=C/CSC1=N/C(=C/c2ccc(-n3cncn3)cc2)C(=O)N1,14.1 µM (active),
O=C(c1ccccc1NS(=O)(=O)c1cccc([N+](=O)[O-])c1)N1CCOCC1,inactive,

Compound,AC50,"activity, negative = inhibition"
COc1cc([C@H](O)C(=O)O)ccc1O,inactive,
CN[C@@H](c1ccncc1)[C@@H](NC)c1ccncc1,,-10.1% [at 11.4 µM] (inactive)
CCOC(=O)/C(C(N)=NCCCO)=C(/O)c1ccccc1,inactive,
COc1ccccc1NC(=O)CCc1c(C)[nH]c(=O)c(C#N)c1C,inactive,
O=c1c(-c2ccccc2)nc2cnc(N3CCOCC3)nc2n1CCc1ccccc1,inactive,
CCNc1ncc2nc(-c3cccs3)c(=O)n(CCC#N)c2n1,1.26 µM (active),
Cn1cccc1C(=O)N1CCC2(CCCN(c3cccc(-c4ccccc4)c3)C2)CC1,inactive,
CCOc1ccc(Cc2nccc3cc(OCC)c(OCC)cc23)cc1OCC,inactive,
COc1ccc(C[C@@](C)(N)C(=O)O)cc1OC,,1.3% [at 25.6 µM] (inactive)
CCNc1ncc2nc(-c3ccc(OC)cc3)c(=O)n(Cc3cccs3)c2n1,inactive,
Cc1ccc(C(=O)N2C3C=CC(C3)C2(C(F)(F)F)C(F)(F)F)cc1 (stereo not drawn),inactive,
CCC[C@@H]1O[C@@H]2C[C@@H]3[C@H]4CCC5=CC(=O)C=C[C@@]5(C)[C@H]4[C@H](O)C[C@@]3(C)[C@@]2(C(=O)CO)O1,,4.49% [at 25.6 µM] (inactive)
O=C(O)c1cc2cc(OCc3ccccc3)ccc2[nH]1,inactive,
Nc1ccccc1CCCC(=O)O,,-8.09% [at 11.4 µM] (inactive)
CCCCC[C@H](CC(=O)NO)C(=O)N[C@@H](C(=O)N1CCC[C@H]1CO)C(C)C,inactive,
C=CCNC(=O)CC(=O)N/N=C/c1cccc(Br)c1,inactive,
CC1=CC(C)(C)Nc2ccc(CSc3ccccc3)cc21,0.631 µM (active),
CC(C)NC[C@@H](O)COc1ccc(COCCOC(C)C)cc1,inactive,
CC(=O)NCCNc1ncnc2ccc(-c3ccccc3C(F)(F)F)cc12,20 µM (active),
CCOC(=O)Nc1ccc2c(c1)N(C(=O)CCN1CCOCC1)c1ccccc1S2,inactive,
CCN(CC)S(=O)(=O)c1cccc2c(N(C)C)cccc12,inactive,

Compound,AC50,"activity, negative = inhibition"
C=C(C)[C@@H]1CC=C(C(=O)O)CC1,inactive,
O=C(CCCN1CC=C(n2c(=O)[nH]c3ccccc32)CC1)c1ccc(F)cc1,3.16 µM (active),
COc1ccc(NC(=O)c2cc(-c3ccccc3Cl)no2)cc1,inactive,
CN=c1nc(-c2ccccc2)n(-c2ccccc2)s1,31.6 µM (active),
CC(C)=C[C@H]1[C@@H](COC(=O)c2ccccc2Cl)C1(C)C,,-3.97% [at 11.4 µM] (inactive)
CC(=O)N1CCC2(CCN(Cc3nccs3)CC2)CC1,inactive,
C=CCn1c(SCC(=O)Nc2ncc(Cc3ccc(Br)cc3)s2)nnc1-c1ccncc1,inactive,
O=C(NCc1ccco1)c1cc(C(=O)C2CCCCC2)c[nH]1,inactive,
N[C@H](CO)C(=O)NCC(=O)O (H-[dS]-Gly-OH),,-2.94% [at 11.4 µM] (inactive)
CC(=O)c1c(O)cc(=O)n(-c2ccccc2)c1-c1cccc2ccccc12,inactive,
CCC1(C)Nc2ccccc2C(=O)N1O (stereo not drawn),inactive,
CN(C)C(=O)c1ccc(-c2cncnc2NCCc2cnc[nH]2)cc1,0.794 µM (active),
Cc1ccccc1C(C(=O)NC1CCCC1)N(C(=O)Cc1cccs1)c1ccc2c(c1)OCCO2 (stereo not drawn),inactive,
CCCCCCCCC[n+]1cccc2c3ccccc3ccc21,0.0708 µM (active),
O=c1n(-c2ccccc2)c(=O)n2n1CC[C@H]1/C(=N\OC[C@@H](O)COCc3ccco3)[C@H]3O[C@@H]3[C@@H](O)[C@@H]12,,0.6% [at 11.4 µM] (inactive) and 20% [at 11.4 µM] (inactive)
CCN(Cc1ccncc1)C(=O)[C@@H](CO)c1ccccc1,inactive,
CN(C)CCO[C@](C)(c1ccccc1)c1ccccn1,inactive,
Cc1ccn2c(NC(=O)c3ccccc3)c(-c3cccs3)nc2c1,inactive,
CC(C)C(=O)Nc1cc2c(cc1C(=O)c1ccccc1)OCCO2,inactive,
CN(C)C(=O)CSC1c2ccccc2C(=O)N1c1ccccc1 (stereo not drawn),inactive,
C[C@H]1CC(C)(C)C[C@@](OCCN2CCCCC2)(c2ccccc2)C1,0.631 µM (active),
